Assay results from PubChem BioAssay AID2314 (National Center for Advancing Translational Sciences (NCATS), 2010).
About 37,000 (12%) of roughly 300,000 compounds were called active. Only a selection was taken, and actives are over-represented in it overall. Unmarked numbers belong to inactive results. Cut-off read from the data, not from the text of the source: active = max response mostly above about 13% (no sharp cut-off); inactive = mostly below about 14%.

experiment: Cycloheximide Counterscreen for Small Molecule Inhibitors of Shiga Toxin; conditions: cell reporter, cycloheximide protein synthesis inhibition counterscreen; active compounds read high; note: read at 38.3 µM for the half of the compounds with a filed dose; 0% is about no effect

| Compound | max response |
| --- | --- |
| COc1ccc(Nc2oc(-c3ccccc3Cl)nc2C#N)cc1 | 9% |
| COc1ccc(CNc2ncnc3ccccc23)cc1 | -4.12% |
| C=CCc1cccc(/C=N/NC(=O)COc2ccc(-n3cnnn3)cc2)c1O | 7.64% |
| CN(Cc1ccccc1)C(=O)COc1ccccc1 | 41.1% (active) |
| O=C(N[C@@H](Cc1ccccc1)C(=O)OCc1ccccc1)c1nc[nH]c1C(=O)N[C@@H](Cc1ccccc1)C(=O)OCc1ccccc1 | -1.4% |
| Cc1ccc2c(c1)N(CC(=O)N(Cc1ccccn1)Cc1ccco1)C(=O)C(C(C)C)O2 (configuration not stated) | 8.51% |
| O=C(CCCCCn1c(=S)[nH]c2cc3c(cc2c1=O)OCO3)N1CCN(c2ccc(F)cc2)CC1 | 10.7% |
| CCn1c(SCc2ccccc2)nc2cc(OC)c(OC)cc2c1=O | 0.431% |
| CN(CC#CCC(c1ccccc1)c1ccccc1)C(C)(C)C | -2.81% |
| CCOc1ccc(NCCC(=O)c2ccc3c(c2)OCO3)cc1 | 14.4% (active) |
| Cc1c(Cl)cccc1NC(=O)NCc1ccc(C)n1C | -4% |
| Cc1cccc(OC(C)C(=O)N2CCc3ccccc3C2)c1 (configuration not stated) | -3.38% |
| COc1cccc(C(=O)Nc2nnc(S(=O)(=O)N3CCOCC3)s2)c1 | -4.33% |
| CC(=O)c1cccc(NC(=S)N2CCCC2)c1 | 0.199% |
| Cc1ccc(-c2c(C)n([O-])c3c([n+]2=O)CCC3)cc1 | 2.58% |
| S=C(NCCc1ccccc1)NCC1CCCO1 (configuration not stated) | 29.4% (active) |
| O=C(NCCSCc1ccccc1)c1ccc(Cl)c(S(=O)(=O)N2CCOCC2)c1 | -2.82% |
| Cc1ccc(F)cc1NC(=O)c1ccc2c(c1)OCO2 | 25.6% (active) |
| O=C(CC1C(=O)NCCN1C(=O)c1ccc([N+](=O)[O-])cc1)Nc1cccc(Cl)c1 (configuration not stated) | 5.86% |
| CC(C)n1c(=S)[nH]c2cc(C(F)(F)F)ccc21 | 12.9% |
| COc1ccc(NC(=O)NN2CCN(C)CC2)c(OC)c1 | 0.309% |
| O=C(NCc1cccs1)c1ccc(Br)o1 | 6.23% |
| CC(=O)c1ccc(NC(=O)CSC(=S)N2CCCC2)cc1 | 20.5% (active) |
| Cc1ccc(S(=O)(=O)N(C)C)cc1NC(=O)c1n[nH]c(=O)c2ccccc12 | -4.46% |
| O=C(Cn1cnc2cc([N+](=O)[O-])ccc2c1=O)NC(=O)NCc1ccccc1 | 5.35% |
| Cc1cc([N+](=O)[O-])c(-c2ccc(/C=N/n3cnnc3)o2)cc1Cl | 15.8% |

| Compound | max response |
| --- | --- |
| Cc1ccc(C(=O)OC2CCCN(C)C2)cc1 (configuration not stated) | 6.14% |
| CC1CCN(C(=O)c2cc3nc(C4CC4)cc(C(F)(F)F)n3n2)CC1 | 1.99% |
| CC(C)N1CCC(NC(=O)Nc2ccccc2)CC1 | -2.49% |
| CCOC(=O)C1CCCN(CCSc2ccc(C)cc2)C1 (configuration not stated) | 0.771% |
| C1=C(CCNc2ncnc3c2cnn3-c2ccccc2)CCCC1 | 34.6% (active) |
| CCCCN(CCCC)CCCNC(=O)CN1C(=O)COc2ccc(S(=O)(=O)N3CCC(C)CC3)cc21 | -3.42% |
| CN1CCN(CCNC(=O)Nc2ccccc2[N+](=O)[O-])CC1 | -3.83% |
| O=C(CNC(=O)C1COc2ccccc2O1)N/N=C/c1cc(Br)c(O)c(Br)c1 (configuration not stated) | -2.17% |
| CN1/C(=C\C(=O)c2oc3ccccc3c2N)C(C)(C)c2ccccc21 | 5.01% |
| CN=C1S/C(=C\c2c(OC)cc(OC)cc2OC)C(=O)N1C | -4.61% |
| O=C(c1cn(-c2ccccc2)nc1-c1cc2ccccc2oc1=O)N1CCOCC1 | 6.82% |
| O=C(OCC(=O)N1CCN(C(=O)c2ccco2)CC1)c1ccccc1Cc1ccccc1 | 34.9% |
| COc1ccc(S(=O)(=O)N2CN(CCc3ccc(OC)c(OC)c3)c3nc4ccccc4nc32)cc1 | -0.593% |
| CC(C)CC(NC(=O)C1CCCN1C(=O)[C@@H](C)NC(=O)OCc1ccccc1)C(=O)NCC(N)=O (some centres not stated) | 18.5% |
| CC(C)(C)c1ccc(CN2C(=O)c3ccccc3S2(=O)=O)cc1 | 17.5% (active) |
| O=C(/C=C/Sc1ncn[nH]1)c1ccc(Cl)cc1 | 35.4% (active) |
| CCn1nc(C)c(CN2CCN(Cc3ccc(OC)c(C)c3C)C(CCO)C2)c1C (configuration not stated) | -1.08% |
| COc1ccc(OCCC(=O)c2ccc(OC)cc2)cc1 | 4.64% |
| CCOc1ccc2[nH]c(C(=O)N/N=C/c3cccc(OC)c3OC)cc2c1 | 9.3% |
| COC(=O)c1cnc(Nc2cc(C)ccc2OC)c2ccccc12 | -3.28% |
| COCCN(CCOC)S(=O)(=O)c1ccc(/C(O)=C(\C#N)c2nc3ccccc3[nH]2)cc1 | 12.2% (active) |
| COc1ccc(CC(=O)c2ccc(O)cc2O)cc1OC | 12.9% (active) |
| COc1ccc(-c2noc(CN(C)S(=O)(=O)c3ccc(C)cc3)n2)cc1 | -2.54% |
| Clc1ccc(COn2c(-c3ccc(Cl)cc3Cl)nc3ncccc32)cc1 | -3.82% |
| CCOC(=O)c1nc(-c2ccc3c(c2)OCO3)[nH]c1C | 29% (active) |
| O=C(Nc1cccc2cccnc12)C(F)(F)F | -1.21% |

| Compound | max response |
| --- | --- |
| O=C(c1cc2c(s1)CCC2)N1CCN(c2ccccc2)CC1 | 35.8% (active) |
| C=CCc1c(C)nc2cc(-c3ccccc3)[nH]n2c1=O | 37% (active) |
| C=CCSc1nsc(NC(=O)Nc2cccc(C(C)=O)c2)n1 | 15.7% (active) |
| O=C(c1cccs1)N1CCC(c2nc3ccccc3s2)CC1 | -1.42% |
| CCn1c(SCC(=O)NC2CCCC2)nnc1-c1ccoc1C | -1.45% |
| O=[N+]([O-])c1ccc(NC(=S)N2CCN(c3ccccn3)CC2)cc1 | -3.35% |
| CC(C)n1c(O)c(N=Nc2ccccn2)c2ccccc21 | 4.74% |
| O=c1cc(-c2ccc(O)cc2)oc2c(-c3cc(-c4cc(=O)c5c(O)cc(O)cc5o4)ccc3O)c(O)ccc12 | -11.1% |
| CC1CC(C)CN(CC(=O)N2c3ccccc3CCc3ccccc32)C1 (configuration not stated) | -3.85% |
| CC(O)c1ccc(OCCN(C)c2ccccn2)cc1 (configuration not stated) | 55.9% (active) |
| O=C(O)c1ccccc1C(=O)NC1=NN(c2ccccc2)CC1 | -1.86% |
| CCOC(=O)C(=O)Nc1nc(-c2ccccc2)c(CC)s1 | -3.08% |
| Cc1cccc(NC(=O)Nc2cccc(Oc3c(F)c(F)c(F)c(F)c3F)c2)c1 | 7.92% |
| O=S(=O)(c1ccc(Br)c2ccccc12)N1CCOCC1 | -2.9% |
| CCOc1ccc(NC(=O)C2CCN(C(=O)N3CCOc4ccccc43)CC2)cc1 | -1.22% |
| COc1cc(/C=N/Nc2nn3cnnc3c3ccccc23)cc(OC)c1OC | 17.3% |
| O=[N+]([O-])c1cc(C(F)(F)F)ccc1NN=C1CCCC1 | -3.4% |
| CCOC(=O)c1c(N=CN(C)C)c(C#N)c2n1CCCC2 | -4.22% |
| Cc1ccccc1NC(=O)CCOc1ccccc1 | 32.8% (active) |
| Cc1cc(/C=C(/C#N)C(=O)Nc2ccc(Cl)cc2)c(C)n1-c1cccnc1 | 1.53% |
| COc1ccc(NC(=O)c2sc3nc(C)nc(N4CCN(c5ccccn5)CC4)c3c2C)c(OC)c1 | -5.96% |
| C=C(Br)Cn1c(CCCC)nc2ccccc21 | 3.99% |
| COc1ccc(S(=O)(=O)N2CCCC(C(=O)Nc3ccc(NC(=O)c4ccccn4)cc3)C2)cc1 (configuration not stated) | 40.2% (active) |
| Cc1ccnc(NC(=O)CCC(=O)N(CC(=O)NCc2ccccc2)Cc2ccco2)c1 | -2.62% |
| Cc1ccc(-c2cnc(NC(=O)CCC(=O)N(C)Cc3ccccc3)n2C)cc1 | 1.02% |
| O=c1cc(C(F)(F)F)[nH]c(=O)n1C1CCCCC1 | 6.49% |

| Compound | max response |
| --- | --- |
| Cc1ccc(NS(=O)(=O)c2ccc3c(c2)oc(=O)n3C)c(C)c1 | 0.896% |
| O=C(NC1CCCC1)C(=O)c1c[nH]c2ccccc12 | 49.1% (active) |
| O=C(O)/C(=C/c1cccnc1)NC(=O)c1ccccc1 | 0.766% |
| CCCN1CCn2c3c(c4cc(Br)ccc42)CCCC31 (configuration not stated) | 25.3% (active) |
| CO/N=C(\N)c1ccc([N+](=O)[O-])cc1 | 0.264% |
| COc1cccc(OCc2cc(/C=N/NC(=O)c3nc(Cl)c(Cl)c(N)c3Cl)ccc2OC)c1 | -1.62% |
| O=C(CCN1CCCCC1)N=Nc1c(O)[nH]c2ccccc12 | 2.5% |
| COc1cc(OC)c(-n2cc(-c3ccc(Cl)cc3)[nH]c2=O)cc1Cl | 0.883% |
| COC(=O)CCCCCN1C(=O)NC(c2ccc(-c3ccccc3)cc2)C(C(=O)OCc2ccccc2)=C1C (configuration not stated) | -3.62% |
| CN(C(=O)Nc1ccc(Cl)cc1)n1cnc2ccccc2c1=O | 3.38% |
| CCC1(C)Cc2c(sc3nc(SC)nc(N)c23)CO1 (configuration not stated) | 8.94% |
| COc1ccc(Nc2nc(-c3cccnc3)nc3ccccc23)cn1 | -4.67% |
| COc1ccc(CC(=O)NCC(=O)N/N=C/c2cc(Br)ccc2OC)cc1 | -1.85% |
| Cc1c(NC(=O)CSCc2ccccc2)cccc1C(=O)O | 10.7% |
| COc1ccc(Cl)cc1-n1c(=S)sc2c(=O)n(-c3ccc(F)cc3)c(SCC(=O)O)nc21 | 0.929% |
| CC(C)c1ccc(NC(=O)Cn2ncc3ccccc32)cc1 | 29% (active) |
| CCOC(=O)c1sc(NC(=O)c2sc(C)nc2C)nc1C | 10.2% |
| Cc1cc(C)nc(Nc2cc([N+](=O)[O-])ccc2C)n1 | 7.47% |
| Cc1cc(NC(=O)c2ccccc2C)no1 | 32.6% (active) |
| CC1(C)Cc2c(sc(NC(=O)C(=O)N3CCOCC3)c2C#N)CO1 | -9.16% |
| CCN(CC(=O)Nc1ccc(C)c(S(=O)(=O)N(C)C)c1)Cc1ccccc1 | 10.7% |
| Cc1ccc(C(C[N+](=O)[O-])c2c(C)cc3ccccn23)cc1 (configuration not stated) | -2.05% |
| COc1ccc2nc(NC(=O)c3ccc(Br)s3)sc2c1 | 67.5% (active) |
| Cc1[nH]n(-c2ccccc2)c(=O)c1/C=N/NC(=O)c1ccoc1C | 55% (active) |
